Assay results taken from PubChem BioAssay AID1159580 (chemical genetic matrix, 2015).
Values joined by “and” are separate entries in the source; they are usually repeats but may differ in a detail not shown here. Equal values may be shown once. Screen size: about 5,500 compounds; about 2,000 (36%) were called active. About 18% were inconclusive and are not listed. Some of the results follow. Values without a mark were called inactive. Rule as the data show it: active = normalized growth mostly below about 0.91 (no sharp cut-off); inconclusive = no clear call, values can overlap the other calls; inactive = mostly above about 0.92.

Assay: chemical genetic growth profiling, strain panel (AID 1159580);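 also: tested at 20 µM; growth read once vehicle control cultures reached saturation at 30 °C; 1 = growth at the plate median or of vehicle wells; lower values mean less growth of the strain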
Conditions: S. cerevisiae deletion strains, growth OD

## CC[C@H](C)C(=O)O[C@H]1C[C@@H](C)C=C2C=C[C@H](C)[C@H](CC[C@@H]3C[C@@H](O)CC(=O)O3)[C@H]21
Locus YAL013W, strain DEP1, hits give low values
  normalized growth: 0.982
Locus YAL021C, strain ccr4, hits give low values
  normalized growth: 0.82 (active)
Locus YAL026C, strain drs2, hits give low values
  normalized growth: 0.994
Locus YAL030W, strain snc1, hits give low values
  normalized growth: 1.01
Locus YBL061C, strain skt5, hits give low values
  normalized growth: 1
Locus YBR009C, strain hhf1, hits give low values
  normalized growth: 1.02
Locus YBR021W, strain FUR4, hits give low values
  normalized growth: 1.04
Locus YBR023C, strain chs3, hits give low values
  normalized growth: 1.01
Locus YBR171W, strain sec66, hits give low values
  normalized growth: 1
Locus YBR229C, strain ROT2, hits give low values
  normalized growth: 0.944
Locus YBR231C, strain swc5, hits give low values
  normalized growth: 0.915
Locus YBR279W, strain paf1, hits give low values
  normalized growth: 1.01
Locus YCL011C, strain gbp2, hits give low values
  normalized growth: 1.01
Locus YCL016C, strain dcc1, hits give low values
  normalized growth: 0.999
Locus YCL029C, strain bik1, hits give low values
  normalized growth: 0.991
Locus YCL061C, strain MRC1, hits give low values
  normalized growth: 0.997
Locus YCL069W, strain vba3, hits give low values
  normalized growth: 1.01
Locus YCR088W, strain abp1, hits give low values
  normalized growth: 0.998
Locus YDL005C, strain med2, hits give low values
  normalized growth: 0.982
Locus YDL035C, strain GPR1, hits give low values
  normalized growth: 0.961
Locus YDL040C, strain nat1, hits give low values
  normalized growth: 1.01
Locus YDL074C, strain BRE1, hits give low values
  normalized growth: 1
Locus YDL101C, strain DUN1, hits give low values
  normalized growth: 0.977
Locus YDL134C, strain PPH21, hits give low values
  normalized growth: 0.971
Locus YDL185W, strain tfp1, hits give low values
  normalized growth: 0.977
Locus YDL192W, strain arf1, hits give low values
  normalized growth: 0.983
Locus YDR001C, strain nth1, hits give low values
  normalized growth: 1
Locus YDR069C, strain doa4, hits give low values
  normalized growth: 1.01
Locus YDR101C, strain arx1, hits give low values
  normalized growth: 1.02
Locus YDR137W, strain rgp1, hits give low values
  normalized growth: 1.28 [resistant] (active)
Locus YDR150W, strain NUM1, hits give low values
  normalized growth: 0.967
Locus YDR159W, strain sac3, hits give low values
  normalized growth: 1.02
Locus YDR162C, strain NBP2, hits give low values
  normalized growth: 0.951
Locus YDR195W, strain ref2
  normalized growth: 1.06
Locus YDR297W, strain sur2, hits give low values
  normalized growth: 0.997
Locus YDR318W, strain mcm21, hits give low values
  normalized growth: 0.996
Locus YDR334W, strain swr1, hits give low values
  normalized growth: 0.954
Locus YDR335W, strain msn5, hits give low values
  normalized growth: 1
Locus YDR388W, hits give low values
  normalized growth: 0.996
Locus YDR392W, strain spt3, hits give low values
  normalized growth: 0.983
Locus YDR502C, strain sam2, hits give low values
  normalized growth: 0.969
Locus YEL003W, strain gim4, hits give low values
  normalized growth: 1
Locus YEL037C, strain rad23, hits give low values
  normalized growth: 1
Locus YEL061C, strain CIN8 (second series), hits give low values
  normalized growth: 1
Locus YEL061C, strain CIN8, hits give low values
  normalized growth: 0.979
Locus YER015W, strain faa2, hits give low values
  normalized growth: 1.01
Locus YER016W, strain bim1, hits give low values
  normalized growth: 1
Locus YER110C, hits give low values
  normalized growth: 0.974
Locus YER111C, strain swi4, hits give low values
  normalized growth: 1.01
Locus YER155C, strain BEM2 (second series), hits give low values
  normalized growth: 1.01
Locus YER155C, strain BEM2, hits give low values
  normalized growth: 0.986
Locus YER167W, strain BCK2, hits give low values
  normalized growth: 0.942
Locus YFR010W, strain ubp6, hits give low values
  normalized growth: 1.02
Locus YGL078C, strain dbp3, hits give low values
  normalized growth: 0.984
Locus YGL086W, strain mad1, hits give low values
  normalized growth: 0.968
Locus YGL167C, strain pmr1, hits give low values
  normalized growth: 0.998
Locus YGL173C, strain kem1, hits give low values
  normalized growth: 1.01
Locus YGL227W, strain vid30, hits give low values
  normalized growth: 0.996
Locus YGL240W, strain doc1, hits give low values
  normalized growth: 1.04
Locus YGL248W, strain PDE1, hits give low values
  normalized growth: 0.974
Locus YGL253W, strain hxk2, hits give low values
  normalized growth: 0.996
Locus YGR078C, strain PAC10, hits give low values
  normalized growth: 0.996
Locus YGR135W, strain pre9, hits give low values
  normalized growth: 0.942
Locus YGR229C, strain SMI1, hits give low values
  normalized growth: 0.95
Locus YGR252W, strain gcn5, hits give low values
  normalized growth: 0.878
Locus YHR013C, strain ard1, hits give low values
  normalized growth: 1.04
Locus YHR027C, strain rpn1, hits give low values
  normalized growth: 1.01
Locus YHR030C, strain SLT2, hits give low values
  normalized growth: 0.985 and 0.963
Locus YHR079C, strain IRE1 (second series), hits give low values
  normalized growth: 0.995
Locus YHR079C, strain IRE1, hits give low values
  normalized growth: 0.992
Locus YHR094C, strain hxt1, hits give low values
  normalized growth: 0.989
Locus YHR129C, strain ARP1, hits give low values
  normalized growth: 0.996
Locus YHR142W, strain chs7, hits give low values
  normalized growth: 1
Locus YHR200W, strain rpn10, hits give low values
  normalized growth: 0.994
Locus YIL066C, strain RNR3, hits give low values
  normalized growth: 0.965
Locus YIL073C, strain SPO22, hits give low values
  normalized growth: 0.823
Locus YIL125W, strain kgd1, hits give low values
  normalized growth: 0.974
Locus YIR030C, strain dcg1, hits give low values
  normalized growth: 0.976
Locus YJL092W, strain hpr5, hits give low values
  normalized growth: 1
Locus YJL095W, strain BCK1 (second series), hits give low values
  normalized growth: 1.01
Locus YJL095W, strain BCK1, hits give low values
  normalized growth: 0.988 and 0.96
Locus YJL115W, strain asf1, hits give low values
  normalized growth: 1.01
Locus YJL129C, strain trk1, hits give low values
  normalized growth: 0.997
Locus YJL134W, strain LCB3, hits give low values
  normalized growth: 0.979
Locus YJL154C, strain vps35, hits give low values
  normalized growth: 1.01
Locus YJL164C, strain tpk1, hits give low values
  normalized growth: 1
Locus YJL166W, strain qcr8, hits give low values
  normalized growth: 1.01
Locus YJL168C, strain set2, hits give low values
  normalized growth: 0.996
Locus YJL187C, strain SWE1 (second series), hits give low values
  normalized growth: 0.989
Locus YJL187C, strain SWE1, hits give low values
  normalized growth: 1
Locus YJR043C, strain POL32, hits give low values
  normalized growth: 1.04
Locus YJR066W, strain TOR1, hits give low values
  normalized growth: 0.915
